Test results: PubChem BioAssay AID504652 (National Center for Advancing Translational Sciences (NCATS), 2011)
Where “and” joins values, the source holds several entries; their conditions need not be identical. Equal entries are not always repeated. Among all 360,000 compounds or so, about 11,000 (3.1%) were called active. The full list was thinned out, with actives kept by preference. A number with no mark means an inactive call. No stated cut-off is given here; in the data, active means activity change below about -30%; inactive means the rest.

What follows are molecules tested against D(1A) dopamine receptor (Homo sapiens) (UniProt P21728) (assay: Antagonist of Human D 1 Dopamine Receptor: qHTS). Conditions: HEK293 TREx D1 cells, calcium flux, dopamine EC80; at 10 µM; active compounds read low.
D(1A) dopamine receptor (Homo sapiens), sequence (P21728 whole entry, looked up): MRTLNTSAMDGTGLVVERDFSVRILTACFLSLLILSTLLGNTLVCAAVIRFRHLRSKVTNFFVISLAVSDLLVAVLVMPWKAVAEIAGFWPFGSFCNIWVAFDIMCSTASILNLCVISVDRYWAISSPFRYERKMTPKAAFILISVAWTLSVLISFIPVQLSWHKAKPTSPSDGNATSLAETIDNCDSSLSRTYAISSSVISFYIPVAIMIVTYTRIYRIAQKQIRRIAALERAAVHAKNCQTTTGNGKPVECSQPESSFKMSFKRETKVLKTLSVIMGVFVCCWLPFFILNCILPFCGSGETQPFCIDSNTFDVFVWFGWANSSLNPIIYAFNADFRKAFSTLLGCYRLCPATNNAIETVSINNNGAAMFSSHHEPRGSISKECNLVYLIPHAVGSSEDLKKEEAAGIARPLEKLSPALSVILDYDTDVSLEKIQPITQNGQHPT
Procedure, shortened: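 Allosteric or orthosteric antagonism assessed as attenuation of the calcium response to EC80 dopamine, added 180 s after compound, in induced HEK293 Trex D1 cells loaded with no-wash calcium dye.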
On the % scale 0 is the no-effect control and ±100 the full control effect.

| Compound | activity change, negative = inhibition |
| --- | --- |
| Clc1ccc(CSc2nncn3c2cc2occc23)cc1 | -0.2% |
| Cc1ccc(CN2CCC(CNC(=O)c3cnn(-c4ccc(C)cc4)c3C3CCN(C(=O)OC(C)(C)C)CC3)CC2)cc1 | 1.49% |
| O=C1CC(c2cccc(Cl)c2)CC(O)=C1C=Nc1ccccc1 (stereo unspecified) | -3.8% |
| CC(C)(C)CC(=O)Nc1nnc(SCC(=O)NCc2cccs2)s1 | 3.61% |
| Cc1cccc(NC(=O)CSc2nnc(CNC(=O)c3cccc(C)c3)n2-c2ccccc2)c1 | -12.8% |
| COc1ccccc1NC(=O)Nc1nnc(Cc2ccc(F)cc2)s1 | -35.5% (active) |
| CCOc1ccc(CN(C)C(=O)c2ccc(=O)[nH]c2)cc1 | 10.3% |
| CCOc1cccc(NC(=O)CSc2ncc(-c3ccc(Cl)cc3)[nH]2)c1 | -2.12% |
| Cc1ccc(C(=O)OCC(=O)NCc2cc(C)c(O)c(C)c2)cc1S(=O)(=O)N1CCCCC1 | -93.9% (active) |
| COc1cc(C(=O)NCc2ccc3c(c2)cc(C)n3C)cc(OC)c1OC | -1.99% |
| O=C(NCC(c1ccc2c(c1)OCO2)N1CCN(c2ccccc2)CC1)C(=O)Nc1ccccc1F (stereo unspecified) | 4.02% |
| COc1ccccc1NC(=O)C1=C(C)Nc2ncnn2C1c1sccc1C (stereo unspecified) | 2.71% |
| COc1ccc(C(C)=O)cc1COc1ccc(Cl)c(C)c1 | 0.455% |
| CCOc1ccccc1NC(=O)CN1CCN(S(=O)(=O)c2ccc(Br)cc2)CC1 | 6.89% |
| O=C(NCCNc1ccc([N+](=O)[O-])cc1Cl)c1ccccc1F | -1.54% |
| CCc1ccc2nc(N(CCCN(C)C)C(=O)c3ccc4c(c3)OCCO4)sc2c1 | -34.9% (active) |
| COc1ccc(C2/C(=C(/O)c3ccccc3)C(=O)C(=O)N2c2ncccn2)cc1OC (stereo unspecified) | 2.93% |
| CCN(CCCNC(=O)c1c(C)oc2ncn(CC(C)C)c(=O)c12)Cc1ccccc1 | 0.919% |
| Cc1ccc(OCC(=O)OC(C)CN(C)Cc2ccccc2)cc1 (stereo unspecified) | -3.69% |

| Compound | activity change, negative = inhibition |
| --- | --- |
| CC(=O)NC1=NN(C(C)=O)C(C)(c2ccc(C)cc2)S1 (stereo unspecified) | 22.7% |
| COc1ccc(CNC(=O)C2CCN(S(C)(=O)=O)CC2)cc1 | -17.7% |
| O=C(Nc1ccc(S(=O)(=O)N2CCC(c3nc4ccccc4s3)CC2)cc1)c1ccccc1F | 11% |
| CCc1ccc(Nc2nn3c(=O)c4cc5c(cc4nc3s2)OCO5)cc1 | 7.15% |
| O=C(CSc1ccccc1)Nc1cccc(S(=O)(=O)N2CCOCC2)c1 | -24.4% |
| COc1cc(NC(=S)NCc2ccco2)c(OC)cc1Cl | -9.33% |
| O=C(COC(=O)Cc1c[nH]c2ccccc12)NCCc1ccccc1 | -2.05% |
| Nc1cc(N)nc(SCC(=O)Nc2cccc(S(=O)(=O)N3CCCCC3)c2)n1 | -7.32% |
| CC1Cc2cc(S(=O)(=O)CCC(=O)NCc3ccc(Cl)cc3)ccc2N1C(=O)C1CC1 (stereo unspecified) | -19.3% |
| Cc1ccn2c(Nc3ccc4c(c3)OCCO4)c(-c3ccc(C)s3)nc2c1 | -15.7% |
| O=C(c1ccco1)n1nc(-c2ccc(Cl)cc2)nc1NCc1ccccc1 | -12.9% |
| COc1cc(OC)c(NC(=O)c2cnc(N3CCCC3)nc2C)cc1Cl | -35.8% (active) |
| Cc1ccc(NC(=S)N(CCN(C)C)Cc2cccs2)cc1C | -42.5% (active) |
| CCc1cc2c(cc(C(=O)OC)n2Cc2nc(-c3ccc(C)cc3)oc2C)s1 | 10.2% |
| Cc1ccccc1CN1CCC(CNC(=O)c2cc3ccc4cccnc4c3[nH]2)CC1 | -3.23% |
| COc1ccc(CNCCCO)cc1OC | 14.1% |
| O=C(NCCC1=CCCCC1)c1ccc2c(c1)N(Cc1ccccc1F)C(=O)c1ccccc1S2(=O)=O | -12.5% |
| COc1ccc(S(=O)(=O)Nc2cccc3cccnc23)c(N)c1 | 8.2% |
| CC(=O)N1CCCc2cc(S(=O)(=O)Nc3ccc(Cl)cc3F)ccc21 | -13.2% |

| Compound | activity change, negative = inhibition |
| --- | --- |
| COc1ccccc1OCCNCC(O)COc1cccc2[nH]c3ccccc3c12 (stereo unspecified) | -58.7% (active) and -69% (active) |
| O=C(COC(=O)C1CC2C=CC1C2)Nc1ccccc1 (stereo unspecified) | -18.1% |
| CCOC(=O)C1CCN(c2csc3ccc(C)cc3c2=O)CC1 | 6.24% |
| Cc1cccc(OCCSc2nc3ccccc3n2CC(=O)N2CCCCC2)c1C | -17.2% |
| CCC(C(=O)OCC(=O)Nc1ccccc1-c1ccccc1)c1ccccc1 (stereo unspecified) | 5.02% |
| COc1ccc(NS(=O)(=O)c2ccc(Oc3c(C#N)cccc3C#N)cc2)cc1 | -44.8% (active) |
| CCN(Cc1ccccc1)S(=O)(=O)c1cc2c3c(c1)CCN3C(=O)CC2 | -34.1% (active) |
| COc1ccc(NC(=O)c2ccc3nc(CCc4ccccc4)oc3c2)c(OC)c1 | 0.958% |
| CCOC(=O)C1CCCN(C(=O)Cn2ncc3c(C)n(Cc4ccc(F)cc4)c(C)c3c2=O)C1 (stereo unspecified) | -36.8% (active) |
| CCOc1ccccc1CNC(=O)Nc1cn(CC(C)C)c(=O)c2ccccc12 | -9.18% |
| Cc1ccc2nc(N3CCN(c4cccc(Cl)c4)CC3)c3nnnn3c2c1 | -5.5% |
| Cn1c(CC(=O)NNC(=O)c2ccccc2F)nc2ccccc21 | -11.4% |
| CCN(CC)CCn1c(N)c(S(=O)(=O)c2ccccc2)c2nc3ccccc3nc21 | -52.8% (active) |
| COc1ccc(-c2cn3c(n2)sc2cc(C(=O)Nc4ccc(F)cc4)ccc23)cc1 | -1.55% |
| COc1cccc(NC(C)=[N+](C)CCNS(=O)(=O)c2ccc(Cl)cc2)c1 | -6.9% |
| CN(Cc1ccccc1)c1ncnc2onc(-c3ccc(F)cc3)c12 | -1.84% |
| CCOC(=O)C(Cc1ccccc1)NC(=O)CCc1c(C)nc2c(c(C)nn2-c2ccc(C)c(C)c2)c1C (stereo unspecified) | -20.6% |
| COC(=O)c1c(C)[nH]c(C(=O)/C=C/c2ccc(Cl)cc2)c1C | -47.4% (active) |
